Molecules are shown by their SMILES. The whole screen tested about 1,400 compounds, of which about 50 (4%) were called active.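 How the source made its calls: active means fitted curve reaches 30% CPE protection at or below the top valid dose, with every test run called active; inconclusive means test runs disagree, some active and some not; inactive means every test run inactive, including effects in the wrong direction.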 The list is a sample of the results. Entries with a potency or affinity are not part of this list.

A short description of this experiment: antiviral rescue of DENV2-infected BHK-21 cells – cell-based, ATP luminescence, cherry-pick, dose response (AID 687031). Particulars: BHK-21 DENV2 CPE protection, 5 d; series mostly up to 19.5 µM.
As for `Cc1ccccc1-c1ccc(C2[C@@H]3CN(C(=O)Cc4ccncc4)C[C@H]2N3)cc1` (some centres not stated), the result was inactive.
With `COc1cccc(-c2ccc3c(c2)[C@H]2[C@H](CCN2S(=O)(=O)c2cn(C)cn2)[C@@H](CO)N3)c1` the entry was “inactive”; with `COc1cccc(NC(=O)N2[C@@H]3CNC[C@H]2C3c2ccc(-c3ccccc3)cc2)c1` (some centres not stated), “inactive”.
With `CS(=O)(=O)N1[C@@H]2CNC[C@H]1C2c1ccc(-c2ccccc2)cc1` (some centres not stated) the entry was “inactive”; with `C[C@@H]1CN([C@H](C)CO)C(=O)c2cccc(NC(=O)Nc3ccc4c(c3)OCO4)c2O[C@H]1CN(C)C(=O)Nc1ccccc1`, “inactive”; with `CCOC(=O)CC[C@H](NC(=O)Cn1cnc2c(OCc3ccccc3)ncnc21)C(=O)OCC`, “inactive”.
The result for `COc1ccc(C(CNC(=O)COc2cc(C)ccc2Cl)N2CCCCC2)cc1` (configuration not stated) reads “inactive”; that for `COc1ccc2o/c(=N\O)c(C(=O)Nc3ccc(C)cc3)cc2c1`, “inactive”.
`COc1cc(S(=O)(=O)NCc2ccncc2)c(OC)cc1Br`: the result was inactive.
In the case of `CO[C@@H]1CN(C)C(=O)c2ccc(NC(=O)CC(F)(F)F)cc2OC[C@H](C)N(C(C)=O)C[C@@H]1C`, the result was inactive.
With `O=C1Nc2ccccc2SC1c1ccccc1` (configuration not stated) the entry was “inactive”.
Consider `O=C1Nc2ccccc2C(=O)N(C2CCCC2)C1C(=O)NC1CC1` (configuration not stated), for which the outcome was inactive.
With `C[C@@H]1CN([C@H](C)CO)C(=O)c2cc(N(C)C)ccc2O[C@@H](C)CCCCO[C@@H]1CN(C)C(=O)CCC(F)(F)F` the entry was “inactive”; with `OC(COc1ccc(Cl)cc1Cl)Cn1ccnc1` (configuration not stated), “inactive”; with `Cc1nccn1CC(O)COc1ccc(Cl)cc1Cl` (configuration not stated), “inactive”.
With `CCC(C(=O)Nc1c(C)cccc1C)n1c(-c2ccc(=O)[nH]c2)nc2ccccc21` (configuration not stated) the entry was “inactive”.
`O=C(NCc1ccc2c(c1)OCO2)C(=O)NCC1OCCCN1S(=O)(=O)c1ccccc1` (configuration not stated): the call was inactive.
Take `Cc1ccc(C(=O)NCC(=O)Nc2ccc(S(=O)(=O)Nc3cc(C)nc(C)n3)cc2)cc1`: the result was inactive.
With `O=C(C[C@H]1CC[C@@H]2[C@H](COC[C@H](O)CN2C(=O)Cc2ccccc2)O1)NC1CCCC1` the entry was “inactive”; with `Cc1ccc(S(=O)(=O)Nc2cccc(C(=O)NCCCn3ccnc3)c2)cc1F`, “inactive”.
With `CCOC(=O)N1CCC(NC(=O)c2cccc3c2C(=O)N(CCOC)C3)CC1` the entry was “inactive”; with `CCOC(=O)N1CCC(NS(=O)(=O)c2ccc(C#N)cc2)CC1`, “inactive”.
With `CC(C)OC(=O)c1ccc(NCc2cc(O)ccc2O)cc1` the entry was “inactive”.
For `CCOC(=O)N1C=CC=C[C@@H]2[C@@H](N3C(=O)c4ccccc4C3=O)C(=O)N21`, the molecule was called inactive.
With `COc1ccc(C2CC(c3cccs3)=NN2C(=O)CCC(=O)O)cc1OC` (configuration not stated) the entry was “inactive”; with `COc1ccc(NC(=O)Nc2cccc3c2O[C@H](CN(C)C(=O)Nc2ccc(OC)cc2)[C@@H](C)CN([C@@H](C)CO)C3=O)cc1`, “inactive”; with `Cc1cccnc1`, “inactive”.
With `CC(=O)N1c2ccc(S(=O)(=O)NCCC(=O)N3CCCC(C)C3)cc2CC1C` (configuration not stated) the entry was “inactive”; with `Cc1ccccc1NS(=O)(=O)c1ccc(S(=O)(=O)N2CCCC2)cc1`, “inactive”.
With `CCOc1ccc(C(=O)Nc2ccc(CN3CCOCC3)cc2)cc1Cl` the entry was “inactive”; with `Cc1ccc(NC(=O)C2CCCCC2)cc1C`, “inactive”; with `Brc1ccc(OCc2nnc(SCC3CCCCC3)o2)cc1`, “inactive”.
For `N#CCSc1ccccc1NC(=O)CN1C(=O)C(=O)N(Cc2ccccc2)C1=O`, the result was inactive.
The result for `COc1ccccc1N1CCN(S(=O)(=O)CCNC(=O)CCc2ccccc2)CC1` reads “inactive”; that for `COCCNC(=O)CCC1CCN(Cc2ccc(-c3ccccc3)cc2)CC1`, “inactive”.
Take `C[C@@H]1CN([C@H](C)CO)C(=O)Cc2cc(NC(=O)CCCCCC(=O)Nc3ccccc3N)ccc2O[C@@H]1CN(C)Cc1ccc(Cl)c(Cl)c1`: the result was inactive.
With `CCc1nc2c(OCCc3cccc(OC)c3)cccn2c1N(C)C(=O)c1ccc(C)cc1` the entry was “inactive”; with `CN1[C@@H]2Cn3c(ccc(C4=CCCC4)c3=O)[C@H]1[C@@H](C(=O)N1CCCCC1)[C@@H]2CO`, “inactive”; with `CCCN1[C@H](C(=O)OC)[C@@H](CO)[C@@H]2Cn3c(ccc(C4=CCCC4)c3=O)[C@@H]21`, “inactive”.
The result for `O=C(Nc1ccc2c(c1)OCCO2)c1cccc(C(=O)Nc2ccc3c(c2)OCCO3)c1` reads “inactive”; that for `O=C(COC(=O)CNC(=O)c1ccc(Cl)cc1)Nc1ncc(C(F)(F)F)cc1Cl`, “inactive”.
The result for `Cc1ccccc1OCC(=O)OCC(=O)NCCNC(=O)COC(=O)COc1ccccc1C` reads “inactive”; that for `CC1CC(C)CN(C(=O)COC(=O)c2nccnc2N)C1` (configuration not stated), “inactive”; that for `O=C(COc1ccc(-c2nnco2)cc1)NCc1ccccc1Cl`, “inactive”.
Regarding `Cc1ccccc1S(=O)(=O)N1[C@H](C#N)[C@H](c2ccccc2)[C@@H]1CO`, the result was inactive.
The result for `CN1C(=O)c2cc(NC(=O)NC3CCCC3)ccc2OC[C@H]2O[C@@H](CC(=O)NCC3CC3)CC[C@@H]21` reads “inactive”; that for `Cc1ccccc1-c1cnc(C(O)c2cccc(C)c2C)[nH]1` (configuration not stated), “inactive”.
With `CC(C)c1ccc(S(=O)(=O)N2CCN(C(=O)n3ccnc3)CC2)cc1` the entry was “inactive”; with `CC(=O)Nc1cc(-c2ccc(C(=O)NC3CC3)cc2)cn2c(-c3cccc(C(F)(F)F)c3)cnc12`, “inactive”.
The result for `Cc1ccc(NC(=O)C2(c3cccs3)CCOCC2)cc1C` reads “inactive”; that for `COc1ccc(C(CNC(=O)CCNC(=O)c2ccc(Br)cc2)N2CCOCC2)cc1` (configuration not stated), “inactive”; that for `Cc1ccccc1-c1csc(C(C)(O)c2ccccc2)n1` (configuration not stated), “inactive”.
Turning to `O=C(c1ccncc1)N1CCCC(N2CCN(c3cccc(C(F)(F)F)c3)CC2)C1` (configuration not stated), the molecule was classed as inactive.
`O=C(c1cc(C2CC2)on1)N1CCCC(N2CCN(c3cccc(C(F)(F)F)c3)CC2)C1` (configuration not stated): the molecule was called inactive.
The result for `CN(CC(=O)Nc1ccc(Cl)cc1)C(=O)CCc1nc2sc3c(c2c(=O)[nH]1)CCCC3` reads “inactive”; that for `COC(=O)[C@@H]1[C@H](CCc2ccccc2)NC(=O)N(Cc2ccccc2)[C@@H]1C`, “inactive”; that for `CC#CCN1C(=O)N[C@@H](c2ccccc2)C(C(=O)OC)=C1C`, “inactive”.
With `O=S(=O)(NN=Cc1cccc(Cl)c1)c1ccccc1` the entry was “inactive”.
The result for `Cc1ccc2c(COC(=O)CNC(=O)c3ccccc3)cc(=O)oc2c1` reads “inactive”; that for `COc1cc(OC)cc(C(=O)NCCC(c2ccccc2)c2ccccc2)c1`, “inactive”.
For the molecule `C[C@@H]1CN([C@H](C)CO)C(=O)c2cc(NC(=O)c3ccccc3)ccc2O[C@@H](C)CCCCO[C@@H]1CN(C)S(=O)(=O)c1ccc(F)cc1`, the molecule was classed as inactive.
With `C[C@@H]1CCCCO[C@@H](CN(C)S(=O)(=O)c2ccc(F)cc2)[C@@H](C)CN([C@@H](C)CO)C(=O)c2cc(NC(=O)c3ccccc3)ccc2O1`, the molecule was classed as inactive.
The result for `Cc1noc(C)c1NC(=O)Nc1ccc2c(c1)C(=O)N([C@@H](C)CO)C[C@@H](C)[C@@H](CN(C)Cc1ccccc1)OCCCC[C@@H](C)O2` reads “inactive”; that for `Cc1noc(C)c1NC(=O)Nc1ccc2c(c1)C(=O)N([C@@H](C)CO)C[C@@H](C)[C@@H](CN(C)C)OCCCC[C@@H](C)O2`, “inactive”; that for `Cc1cnc(CNC(=O)C2CCC(=O)N(Cc3ccc(Cl)cc3)C2)[nH]1` (configuration not stated), “inactive”.
Regarding `ClC(CCN1CCN(Cc2ccccc2)CC1)c1ccccc1` (configuration not stated), the result was inactive.
With `Cc1cccc(N(CC(=O)NC(C)(C)C)C(=O)CNC(=O)c2cccs2)c1C` the entry was “inactive”.
Regarding `CS(=O)(=O)N1CCc2cc(C(=O)N3CCN(c4ccccc4)CC3)ccc21`, the call was inactive.
With `CC1CCN(C(=O)COC(=O)c2cc3ccccc3oc2=O)CC1` the entry was “inactive”; with `CCOC(=O)N1CCC(NCCNC(=O)c2ccc(F)c(F)c2)CC1`, “inactive”.
The result for `Cc1noc(C)c1NC(=O)N(C)C[C@@H]1Oc2c(NS(=O)(=O)c3ccccc3)cccc2C(=O)N([C@@H](C)CO)C[C@@H]1C` reads “inactive”; that for `CCNC(=O)C1(C)CCN(Cc2noc(-c3c(C)noc3C)n2)C1` (configuration not stated), “inactive”.
For `O=C(NC1CCCCC1)N[C@H]1C=C[C@@H](CC(=O)N2CCOCC2)O[C@@H]1CO`, the call was inactive.
With `O=C(C[C@H]1C=C[C@H](NS(=O)(=O)c2ccccc2)[C@H](CO)O1)N1CCC(Cc2ccccc2)CC1` the entry was “inactive”; with `CCN(c1ccccc1)S(=O)(=O)c1ccc(OC)c(NC(=O)C2CCC2)c1`, “inactive”.
Take `Cc1cccc(OCC(=O)NNC(=O)C2CCCCC2C(=O)O)c1` (configuration not stated): the result was inactive.
For the molecule `c1ccc(-c2ccc(OCCN3CCOCC3)cc2)cc1`, the molecule was called inactive.
The result for `CN1CCN(CCOc2ccc(-c3ccccc3)cc2)CC1` reads “inactive”; that for `Cc1cc(=O)oc2cc(OCCSCCN3CCCC3)ccc12`, “inactive”.
With `O=C(NCc1cc(C(F)(F)F)cc(C(F)(F)F)c1)C1CC(c2cccc(F)c2)=NO1` (configuration not stated) the entry was “inactive”.
The result for `O=C(C[C@@H]1CC[C@H]2[C@@H](COC[C@@H](O)CN2C(=O)c2ccncc2)O1)NCc1ccc(-c2ccccc2)cc1` reads “inactive”; that for `CCCC[C@@H]1CNC(=O)C(=O)N1CCCCC1CCCCC1`, “inactive”.
`CCC(=O)Nc1ccc2c(c1)C(=O)N(C)[C@@H]1CC[C@H](CC(=O)N[C@@H](C)c3ccccc3)O[C@@H]1CO2`: the molecule was classed as inactive.
The result for `O=C(NCCN1CCCC1)[C@H]1N[C@H]2c3ccc(-c4ccccc4)c(=O)n3C[C@H]2[C@@H]1CO` reads “inactive”.
The result for `O=C(NCc1ccccc1F)[C@H]1N[C@H]2c3ccc(-c4ccccc4F)c(=O)n3C[C@H]2[C@@H]1CO` reads “inactive”.
With `O=C(c1cc(-c2ccccc2)n[nH]1)N1CCN(S(=O)(=O)c2ccccc2)CC1` the entry was “inactive”; with `COCCn1nnnc1C(c1cc2cc(C)ccc2[nH]c1=O)N1CCN(C2CCCCC2)CC1` (configuration not stated), “inactive”.
With `CCN(CC(=O)Nc1c(F)cccc1F)C(=O)c1cccc(S(=O)(=O)NCc2ccccc2)c1`, the call was inactive.
On to `CCN(CC(=O)Nc1cc(Cl)ccc1-n1cncn1)Cc1nc2ccccc2c(=O)[nH]1`, for which the call was inactive.
Take `C[C@@H]1CN([C@H](C)CO)C(=O)Cc2cc(NC(=O)Cn3cnnn3)ccc2O[C@@H]1CN(C)Cc1ccc(C(=O)Nc2ccccc2N)cc1`: the outcome was inactive.
The result for `CCCN1CCC(NC(=O)CC2C(=O)NCCN2Cc2cccc(OC)c2)CC1` (configuration not stated) reads “inactive”; that for `Cc1cnc(CN(C)C(=O)CC2C(=O)NCCN2Cc2cccc(F)c2F)[nH]1` (configuration not stated), “inactive”.
